Our source for the Potency values is PubChem BioAssay (Tox21).

Experiment [1] is described as follows: qHTS assay to identify small molecule agonists of the vitamin D receptor (VDR) signaling pathway - cell viability counter screen (AID 743224). Also: nearly all actives have a fitted effect of over 50% in size. Also: potency is read from the fitted curve at half-maximal effect. A digest of the protocol:
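Viability is measured in the same wells as the VDR-bla reporter assay: after 16 h compound treatment and 2 h substrate loading, CellTiter-Glo is added and luminescence read 30 min later.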
For orientation: In qHTS, concentration-response curves come from the screen itself.

Experiment [2] in a line: qHTS assay to identify small molecule agonists of the endoplasmic reticulum stress response signaling pathway (AID 1159516; active = well fitted activation curve with a large enough effect in the signal ratio in the repeat runs, not every such curve was filed as active; the % refers to the signal ratio; also: potency is read from the fitted curve at half-maximal effect). Summed up: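 Tox21 10K library screened in quantitative HTS format on ESRE-bla HeLa cells, a beta-lactamase reporter under ER stress response element control; 5 hr treatment, FRET read.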
The nature of experiment [3]: qHTS assay to identify small molecule antagonists of the retinoid-related orphan receptor gamma (ROR-gamma) signaling pathway - cell viability counter screen (AID 1159520). Also: nearly all actives have a fitted effect of over 50% in size. Also: potency is read from the fitted curve at half-maximal effect. Summed up:
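Tet-on ROR gamma CHO cells (1,000/well) were plated 4 hr, given compounds in DMSO for 2 hr at 37 C, then induced with 1 uM final doxycycline for 16 hr. Viability was read as ATP by CellTiter-Glo luminescence after 30 min.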

A short description of experiment [4]: qHTS assay to identify small molecule antagonists of the vitamin D receptor (VDR) signaling pathway - cell viability counter screen (AID 743225). Also: nearly all actives have a fitted effect of over 50% in size. Also: potency is read from the fitted curve at half-maximal effect. Summed up:
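Same-well multiplex: following 16 h treatment of HEK 293T cells carrying a UAS-driven beta-lactamase reporter with compound and agonist (3 nM final), and a 2 h FRET substrate step, CellTiter-Glo was added and luminescence read after 30 min.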

Experiment [5] addresses Nuclear receptor ROR-gamma (Homo sapiens) (UniProt P51449). Nature of the experiment: qHTS assay to identify small molecule antagonists of the retinoid-related orphan receptor gamma (ROR-gamma) signaling pathway (AID 1159521; also: nearly all actives have a fitted effect of over 50% in size; also: potency is read from the fitted curve at half-maximal effect). A digest of the protocol:
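Inducible-expression reporter assay: doxycycline (1 uM final) switched on RORγ in CHO cells bearing a ROR response element-luciferase construct, with test compounds present from 2 h beforehand. Decreased luminescence after 16 h defined antagonist activity.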

Experiment [6] can be described thus: qHTS assay to identify small molecule agonists of the RXR signaling pathway - cell viability counter screen (AID 1159529). Also: nearly all actives have a fitted effect of over 50% in size. Also: potency is read from the fitted curve at half-maximal effect. Summed up:
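Counter screen: CellTiter-Glo luminescence. Cells: RXR-alpha-UAS-bla HEK 293T. Medium: 2% charcoal-stripped FBS. Treatment: 16 h, 37 C. Reagent incubation: 30 min, RT.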

Experiment [7] can be described thus: qHTS assay to identify small molecule agonists of the endoplasmic reticulum stress response signaling pathway - cell viability counter screen (AID 1159517; calls by dose curve; also: nearly all actives have a fitted effect of over 50% in size; also: potency is read from the fitted curve at half-maximal effect). Summed up:
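Luminescence readout: CellTiter-Glo, 30 min RT, same wells as the ESRE-bla reporter read. HeLa ESRE-bla, 1,500 cells/well, o/n 37 C; cpd 5 hr 37 C/5% CO2.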

The nature of experiment [8]: qHTS assay to identify small molecule agonists of the AP-1 signaling pathway - cell viability counter screen (AID 1159525; calls by dose curve; also: nearly all actives have a fitted effect of over 55% in size; also: potency is read from the fitted curve at half-maximal effect). A digest of the protocol: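 ME-180 AP-1-bla, 2500 cells/well, Opti-MEM + 0.5% dialyzed FBS; overnight 37 °C; cpd 15-pt titration, 5 h 37 °C; CellTiter-Glo 30 min RT; luminescence read; normalised to TOAB and DMSO controls.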
Experiment [9] in a line: qHTS assay to identify small molecule agonists of the AP-1 signaling pathway (AID 1159526; calls by dose curve).
Experiment [10] deals with Retinoic acid receptor RXR-alpha (Homo sapiens) (UniProt P19793). Nature of the experiment: qHTS assay to identify small molecule agonists of the RXR signaling pathway (AID 1159527; calls by dose curve; also: nearly all actives have a fitted effect of over 35% in size). A digest of the protocol:
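Compounds in DMSO were added to RXR-alpha-UAS-bla HEK 293T cells kept in 2% charcoal-stripped serum, and incubated 16 hr at 37 C with 5% CO2. Reporter signal came from a 2 hr B/G FRET substrate step.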

Values joined by “and” are separate entries in the source; they are usually repeats but may differ in a detail not shown here. Identical values can stand only once. Records with an inconclusive call do not appear. The source holds several records for some structures; these can differ, active in one and inactive in another. Active and inactive are the calls of the source. Unless noted, calls follow the shape of the dose curve; as a rule, active = well fitted curve in the direction sought with a large enough effect in the repeat runs; inconclusive = weak or mixed curves; inactive = no such curve, though single readings can be large; an effect the other way counts as inactive or inconclusive.

Retinoic acid receptor RXR-alpha (Homo sapiens), sequence (P19793 whole entry, looked up): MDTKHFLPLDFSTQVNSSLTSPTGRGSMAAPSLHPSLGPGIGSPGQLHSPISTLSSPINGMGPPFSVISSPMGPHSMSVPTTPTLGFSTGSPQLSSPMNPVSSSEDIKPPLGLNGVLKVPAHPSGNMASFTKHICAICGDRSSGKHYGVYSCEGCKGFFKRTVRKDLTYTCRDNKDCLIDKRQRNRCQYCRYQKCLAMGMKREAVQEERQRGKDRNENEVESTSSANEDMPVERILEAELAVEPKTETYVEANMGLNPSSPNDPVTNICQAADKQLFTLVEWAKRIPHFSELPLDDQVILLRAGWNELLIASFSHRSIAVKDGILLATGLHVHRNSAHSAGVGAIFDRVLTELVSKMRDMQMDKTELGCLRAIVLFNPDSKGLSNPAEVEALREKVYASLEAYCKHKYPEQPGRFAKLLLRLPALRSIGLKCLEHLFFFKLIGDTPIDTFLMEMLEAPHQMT

For the compound `S=P(N1CC1)(N1CC1)N1CC1`, in experiment [1], the Potency was 41 µM (active). The Potency result in experiment [2] and in experiment [3] was “inactive” throughout.
`CC(=O)OC(OC(C)=O)c1ccc([N+](=O)[O-])o1`: the Potency in experiment [1] was 44.4 µM (active); in [4] it was 49.8 µM (active); in [5], 31.2 µM (active); in experiment [6] it was 49.8 µM (active). Further, in experiment [2], the Potency result was “inactive”.
With `C=C(C)C(=O)OCCC[Si](Cl)(Cl)Cl`, the Potency entry in [1], in [4], in experiment [7], in experiment [3], in experiment [5] and in experiment [8] was “inactive” each time. Further, the Potency result in experiment [9], in experiment [10] and in experiment [6] was “inactive” each time.
With `Cc1cccc(Br)c1`, the Potency result in experiment [1], in experiment [4], in [2] and in experiment [3] was “inactive” throughout. The Potency in experiment [6] was 55.3 µM (active).
Take `CCCCCCCCCCCCCCNCCO`: the Potency entry in experiment [1], in [4], in experiment [5], in [8], in experiment [9] and in experiment [10] was “inactive” throughout. The Potency in experiment [7] was 23.9 µM (active); in [3], 26.6 µM (active).
For `C=CC(=O)OCCOCC(CC)(COCCOC(=O)C=C)COCCOC(=O)C=C`, the Potency is 64.3 µM (active) in experiment [1], 64.3 µM (active) in [4] and 11.3 µM (active) in experiment [3]. The Potency entry in experiment [2] is “inactive”.
Consider `CCCCCCC(C)Nc1ccc(Nc2ccccc2)cc1` (stereo unspecified), for which the Potency is 38.9 µM (active) in experiment [1], 43.6 µM (active) in experiment [4] and 49 µM (active) in experiment [8]. For the same compound, the Potency entry in experiment [2] is “inactive”.
With `O=C1c2c(O)ccc(O)c2C(=O)c2c(NCCNCCO)ccc(NCCNCCO)c21`, the Potency result in [7] and in experiment [5] was “inactive” each time. In addition, the Potency in experiment [3] was 23.7 µM (active).
Regarding `O=C(Nc1ccc(Cl)c(Cl)c1)c1cc(Cl)cc(Cl)c1O`, the Potency in experiment [1] was 1.95 µM (active); in experiment [4], 2.75 µM (active); in [2], 19.5 µM (active); in [3] it was 9.69 µM (active); in experiment [5], 2.17 µM (active); in experiment [6], 19.5 µM (active).
For the compound `COC(=O)[C@]1(C)CCC[C@@]2(C)[C@H]1CC=C1C=C(C(C)C)CC[C@@H]12`, the Potency result in experiment [1], in experiment [4], in [3], in [5], in experiment [8] and in [9] was “inactive” each time. Also, the Potency result in [10] and in experiment [6] was “inactive” in each case. In [7], the Potency was 49 µM (active).
`O=Cc1ccc(F)cc1`: the Potency result in experiment [1], in experiment [4], in experiment [2], in experiment [3], in experiment [5] and in [8] was “inactive” each time. Moreover, the Potency entry in experiment [9] and in [6] was “inactive” each time.
In the case of `CC(C)(c1cc(Br)c(OCCO)c(Br)c1)c1cc(Br)c(OCCO)c(Br)c1`, the Potency in experiment [1] is 38 µM (active); in experiment [3], 47.5 µM (active); in experiment [6] it was 42.7 µM (active). Also, the Potency entry in experiment [2] is “inactive”.
For `C=CC(=O)OCC(O)COc1ccccc1` (stereo unspecified), the Potency entry in experiment [2] and in experiment [6] was “inactive” each time. Also, the Potency in [5] is 61.1 µM (active).
As to `CC(COC(=O)c1ccccc1)OC(=O)c1ccccc1` (stereo unspecified), the Potency result in experiment [1], in experiment [4], in [7], in experiment [3], in experiment [5] and in experiment [8] was “inactive” throughout. For the same compound, the Potency result in experiment [9], in experiment [10] and in experiment [6] was “inactive” each time.
For the compound `COC(=O)C1=C(C)NC(C)=C(C(=O)OCCCN2CCC(c3ccccc3)(c3ccccc3)CC2)C1c1cccc([N+](=O)[O-])c1` (stereo unspecified), the Potency was 26.6 µM (active) in experiment [1], 23.9 µM (active) in experiment [4] and 23.7 µM (active) in experiment [5]. For the same compound, the Potency entry in [2] and in experiment [8] was “inactive” in each case.
For `O=C1OC(=O)c2cccc3cccc1c23`, the Potency result in experiment [1], in [4], in experiment [2], in experiment [3], in experiment [5] and in experiment [8] was “inactive” each time. For the same compound, the Potency entry in experiment [10] and in [6] was “inactive” each time.
Regarding `CN(C)CCOC(c1ccccc1)c1ccccc1` (tested in a mixture with another compound), the Potency result in experiment [2], in experiment [3] and in [8] was “inactive” each time.
Turning to `COC(=O)CC#N`, the Potency result in [1], in [4], in experiment [2], in [3], in experiment [8] and in experiment [9] was “inactive” each time. In addition, the Potency entry in experiment [6] is “inactive”.
`CCCCCCOc1ccc(O)cc1`: the Potency result in experiment [4], in experiment [2], in experiment [3] and in [5] was “inactive” each time.
For `C(=C/c1ccccc1)/c1ccccc1`, the Potency entry in [1], in experiment [4], in [2], in experiment [3], in [5] and in experiment [8] was “inactive” throughout. In addition, the Potency result in experiment [9] and in experiment [6] was “inactive” in each case.
Regarding `CC(C)OC(=O)c1cc(C(=O)OC(C)C)cc([N+](=O)[O-])c1`, the Potency entry in experiment [1], in experiment [2], in experiment [3] and in [8] was “inactive” throughout.
Turning to `Nc1ncnc2c1ncn2[C@@H]1O[C@H](COP(=O)(O)O)[C@@H](O)[C@H]1O`, the values for the Potency in experiment [1] and in [4] were 10.6 µM (active) and 10.7 µM (active), respectively. In addition, the Potency result in [2], in experiment [3], in experiment [5], in [8] and in [10] was “inactive” each time.
As to `CC(C)c1ccc(O)c(C(C)C)c1`, the Potency result in experiment [2] and in experiment [5] was “inactive” in each case. Further, in experiment [6], the Potency is 38.9 µM (active).
In the case of `CN1CCN(C2Cc3ccccc3Sc3ccc(Cl)cc32)CC1` (stereo unspecified), the Potency result in [2] was “inactive”. Further, the Potency in experiment [5] is 26.6 µM (active); in experiment [6], 23.9 µM (active).
Consider `CCCCCCCC/C=C\CCCCCCCC(=O)OCCOC(=O)CCCCCCC/C=C\CCCCCCCC`, for which the Potency entry in experiment [1], in experiment [4], in experiment [7], in [3], in experiment [5] and in experiment [8] was “inactive” throughout. For the same compound, the Potency result in experiment [9], in experiment [10] and in [6] was “inactive” in each case.
Consider `c1ccc(Nc2cccc3ccccc23)cc1`, for which the Potency was 55.7 µM (active) and inactive in [1]; 31.3 µM (active) and 49 µM (active) in [8]; 24.9 µM (active) in experiment [6]. Also, the Potency entry in experiment [4], in [2] and in experiment [5] was “inactive” throughout.
Consider `C=C1C(C)(C)[C@@]2(Cl)C(Cl)[C@]1(Cl)C(Cl)(Cl)C2(Cl)Cl` (stereo partly specified), for which the Potency in [1] was 38.2 µM (active); in experiment [7] it was 48.1 µM (active); in experiment [3], 67.3 µM (active); in experiment [5], 47.7 µM (active); in experiment [8] it was 48.1 µM (active); in [6], 19.1 µM (active).
Regarding `CCCCCCCCCC(=O)N(C)C`, the Potency result in experiment [1], in [4], in experiment [7], in experiment [3], in [5] and in [8] was “inactive” in each case. For the same compound, the Potency result in experiment [9] and in experiment [6] was “inactive” throughout.
For `O=C(Nc1ccc(Cl)cc1)Nc1ccc(Cl)c(C(F)(F)F)c1`, the Potency is 11.9 µM (active) in experiment [1]; 12 µM (active) in experiment [4]; 21.3 µM (active) in experiment [7]; 23.7 µM (active) in [3]; 7.5 µM (active) in experiment [5]; 16.9 µM (active) in [8]. Further, the Potency in experiment [6] was 12 µM (active).
Take `NCCCCCCNCCCCCCN`: the Potency result in experiment [1], in experiment [4], in experiment [7], in experiment [3], in [5] and in experiment [8] was “inactive” throughout. Also, the Potency entry in [9] and in experiment [6] was “inactive” in each case.
`C/C=C/C(=O)Oc1c(CCCCCC(C)C)cc([N+](=O)[O-])cc1[N+](=O)[O-]`: the Potency in experiment [1] was 13.8 µM (active); in experiment [7], 21.9 µM (active); in [3], 19.3 µM (active); in experiment [5], 6.11 µM (active); in experiment [6] it was 24.5 µM (active).
